According to PubChem BioAssay:

Assay: E. coli acrAB mutant growth effects, primary screen, E. coli filamentation inducers, strain DRC39, OD650, 48 h (AID 1179);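 note: screen aims at cell division blockers that make cells filament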
Conditions: E. coli DRC39 delta-acrAB growth, higher = more signal, called active from +8 up or from −8 down

z-score, inactive:
[N-]=[N+]=Nc1ccccc1[C@H]1OC(c2ccc(OCCCO)cc2)=N[C@@]1(Cc1ccccc1)C(=O)N1CCOCC1 -0.927, CN1C(=O)C2C=CC(C(O)c3ccccc3)N(N3CCCCC3)C2C1=O (configuration not stated) -1.4, C=CCC(OC(C)=O)[C@@H]1[C@@H](N(Cc2ccc(-c3ccccc3)cc2)C(=O)Cc2ccc(F)cc2)c2cc(OCCCO)ccc2N1C(=O)c1ccc2ccccc2c1 (some centres not stated) -0.397, COc1cc(CO)cc(I)c1O[C@H]1C=C(C(=O)NCCO)C[C@@H](N(C(=O)c2cc3ccccc3oc2=O)C2CCCCCC2)[C@@H]1O 0.435, CCCNC(=O)[C@@]1(Sc2ccc(C)cc2)CC(=O)N(Cc2ccccc2C(F)(F)F)[C@@H]1c1ccc(CO)cc1I -0.478, NC(=O)[C@@H]1[C@H]2C(=O)O[C@H](c3ccccc3)[C@H](c3ccccc3)N2[C@H](c2ccc(OCCO)cc2)[C@@]12C(=O)Nc1ccc(C#CC3=CCCCC3)cc12 -0.668, COCCCNC(=O)[C@@]1(Cc2ccccc2)N=C(c2ccc(OCCCO)cc2)O[C@H]1c1ccccc1CN=[N+]=[N-] 0.134, Cc1ccc(C2C3C(=O)CC4C(=O)N(c5ccccc5)C(=O)C4C3CN2S(=O)(=O)c2ccc(C)cc2)cc1 (configuration not stated) 0.384, O=C(NC1CC1)[C@@H]1c2ccccc2C(=O)N(Cc2cc(F)cc(C(F)(F)F)c2)[C@H]1c1ccc(CO)cc1 -0.664, COc1cc2c(cc1O)C(c1cccs1)N(Cc1cccc(OC(F)(F)F)c1)CC2 (configuration not stated) 1.14, CCOC(=O)C1=CC[C@@H](c2ccccc2)N(S(=O)(=O)c2ccc(C)cc2)[C@H]1c1ccc(CC)cc1 0.629, CN1CCC(CCCO)=CC1c1cccs1 (configuration not stated) 0.0999, CCCCCN1CC=CC23O[C@@H]4C=CCOC(=O)[C@@H]4[C@H]2C(=O)N(C(C)CO)[C@@H]3C1=O (some centres not stated) -0.443, Cc1ccc(S[C@]2(C(=O)NCC(C)C)CC(=O)N(Cc3cc(C(F)(F)F)cc(C(F)(F)F)c3)[C@@H]2c2ccc(CO)cc2)cc1 -0.882, CC1CC/C=C\[C@H]2OC34C=CCN(Cn5nnc6ccccc65)C(=O)[C@H]3N(CCCCCO)C(=O)[C@@H]4C2C(=O)O1 (some centres not stated) 0.434, COc1ccc([Si](C)(C)[C@@H]2[C@@H](CCO)O[C@]3(C(=O)N(Cc4cccc(N5CCOC5=O)c4)c4ccccc43)[C@H]2C)cc1 0.44, CCCCN1CC=CC23O[C@@H]4C=CCCOC(=O)C4[C@H]2C(=O)N(CCCCCO)[C@@H]3C1=O (some centres not stated) 0.923, COc1ccc(CCNC(=O)[C@@]2(C)c3ccccc3C(=O)N(c3ccc(C)cn3)[C@H]2c2ccc(CO)cc2)cc1 0.737, COC(=O)[C@@]1(Cc2ccc(OC)cc2)[C@H]2c3cc(C(=O)N4CCCC4)n(Cc4nc5ccccc5[nH]4)c3C[C@H]2CN1C(=O)c1ccccc1 -0.104, [N-]=[N+]=NCc1ccccc1[C@@H]1OC(c2ccc(OCCCO)cc2)=N[C@]1(CCS(=O)(=O)c1ccccc1)C(=O)N1CCOCC1 0.753, CCOC(=O)C1=CC[C@H]2C(=O)N(c3ccccc3)C(=O)[C@@H]12 -1.17, COC(=O)[C@@]1(Cc2ccc(F)cc2)[C@H]2c3cc(C(=O)N(C)C)n(Cc4ccc(C)o4)c3C[C@H]2CN1C(=O)c1ccccc1 -0.192, OCCCC1=CC(C2CC2)N(Cc2cccc(OC(F)(F)F)c2)CC1 (configuration not stated) 0.327, CCOc1cc(C(O)C2C=CC3C(=O)N(c4ccccc4)C(=O)C3N2Nc2ccc(C(C)C)cc2)ccc1O (configuration not stated) -1.34, CO[C@H]1O[C@H](CO)[C@@H](OC(=O)Nc2ccccc2)[C@@H]2OC(=O)[C@@H](Cc3ccc4ccccc4c3)C/C=C/C[C@H](Cc3ccc4ccccc4c3)C(=O)O[C@@H]12 1.09, CCOC(=O)C[C@H]1[C@H](OC(=O)c2ccc(C(=O)c3ccccc3)cc2)[C@@H](NC(=O)Cc2ccc(OC)cc2)c2cc(OCCCO)ccc2N1C(=O)c1ccc2ccccc2n1 -0.335, C=CC[C@]1(C(=O)N2CCOCC2)N=C(c2ccc(OCCCO)cc2)O[C@H]1c1ccccc1N=[N+]=[N-] 0.844
